# Experimental data: article PMC7862700, “An all-to-all approach to the identification of sequence-specific readers for epigenetic DNA modifications on cytosine”
# How the values were obtained:
# Assay in all cases: DAPPL (digital affinity profiling via proximity ligation, sequencing); 10 mM Tris-HCl pH 7.5, 50 mM NaCl, 1 mM DTT, 4% glycerol, room temperature, 30 min; GST-TFs on glutathione beads, 16-mer random dsDNA library, 0.1% formaldehyde crosslink after washing; high values mean tight binding
# FLI1 = biological target: T1, FLI1 (Homo sapiens, UniProt Q01543 1-452); details: protein: recombinant; tags: N-terminal GST; dsDNA, one strand shown
# T1 sequence: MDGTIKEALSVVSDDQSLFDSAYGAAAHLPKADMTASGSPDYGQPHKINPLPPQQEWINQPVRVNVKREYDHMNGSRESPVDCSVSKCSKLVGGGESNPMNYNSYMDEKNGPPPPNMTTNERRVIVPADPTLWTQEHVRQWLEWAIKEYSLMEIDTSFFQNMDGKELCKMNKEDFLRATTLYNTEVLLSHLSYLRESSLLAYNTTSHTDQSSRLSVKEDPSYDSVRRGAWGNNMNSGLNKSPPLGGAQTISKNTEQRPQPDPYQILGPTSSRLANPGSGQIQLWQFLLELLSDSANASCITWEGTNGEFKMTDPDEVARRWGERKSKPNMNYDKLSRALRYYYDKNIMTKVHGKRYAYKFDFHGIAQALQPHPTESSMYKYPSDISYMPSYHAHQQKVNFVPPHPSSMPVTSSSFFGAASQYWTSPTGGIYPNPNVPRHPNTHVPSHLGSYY
# Method in brief: (§1)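 A tag-only sample was pooled with DNA-barcoded human transcription factors that had been expressed in yeast as GST fusions and captured on glutathione beads. The pools were incubated for 30 min at room temperature with 200 nmole of a random double-stranded 16-mer DNA library in Tris/NaCl/DTT/glycerol buffer, then washed, crosslinked with 0.1% formaldehyde, proximity-ligated (BsaI/T4 ligase, 1 h, 37 °C), PCR-amplified and sequenced on an Illumina NextSeq500. Binding signal is each hexamer's read frequency for a factor divided by its frequency for the tag-only sample.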
# ELK1 = biological target: T2, ELK1 (Homo sapiens, UniProt P19419 1-428); details: protein: recombinant; tags: N-terminal GST; dsDNA, one strand shown
# T2 sequence: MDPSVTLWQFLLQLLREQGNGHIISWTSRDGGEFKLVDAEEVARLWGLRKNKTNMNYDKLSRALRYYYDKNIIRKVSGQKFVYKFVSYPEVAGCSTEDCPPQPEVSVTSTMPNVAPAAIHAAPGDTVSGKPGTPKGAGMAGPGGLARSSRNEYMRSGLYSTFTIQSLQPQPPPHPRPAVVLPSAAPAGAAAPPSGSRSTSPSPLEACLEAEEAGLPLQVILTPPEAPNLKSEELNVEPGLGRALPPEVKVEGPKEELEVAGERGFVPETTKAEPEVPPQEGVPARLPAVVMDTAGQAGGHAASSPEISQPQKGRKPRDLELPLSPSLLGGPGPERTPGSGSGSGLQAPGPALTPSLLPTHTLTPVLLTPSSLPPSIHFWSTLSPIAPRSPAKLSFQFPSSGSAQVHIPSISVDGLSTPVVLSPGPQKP
# Method in brief: as §1
# GABPA = biological target: T3, GABPA (Homo sapiens, UniProt Q06546 1-454); details: protein: recombinant; tags: N-terminal GST; dsDNA, one strand shown
# T3 sequence: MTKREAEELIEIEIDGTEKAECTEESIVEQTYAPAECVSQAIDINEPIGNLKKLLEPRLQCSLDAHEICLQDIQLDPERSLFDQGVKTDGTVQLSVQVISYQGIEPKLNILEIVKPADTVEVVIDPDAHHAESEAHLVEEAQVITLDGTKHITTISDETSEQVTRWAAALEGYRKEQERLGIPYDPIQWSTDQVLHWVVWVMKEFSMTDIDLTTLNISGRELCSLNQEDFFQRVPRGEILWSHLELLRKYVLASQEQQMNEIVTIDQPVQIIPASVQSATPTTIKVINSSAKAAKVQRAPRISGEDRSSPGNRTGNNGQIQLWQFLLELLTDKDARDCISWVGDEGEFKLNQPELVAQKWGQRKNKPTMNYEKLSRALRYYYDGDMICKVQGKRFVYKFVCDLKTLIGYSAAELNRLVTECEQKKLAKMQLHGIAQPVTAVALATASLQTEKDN
# Method in brief: as §1
# ERG = biological target: T4, ERG (Homo sapiens, UniProt P11308 1-479); details: protein: recombinant; tags: N-terminal GST; dsDNA, one strand shown
# T4 sequence: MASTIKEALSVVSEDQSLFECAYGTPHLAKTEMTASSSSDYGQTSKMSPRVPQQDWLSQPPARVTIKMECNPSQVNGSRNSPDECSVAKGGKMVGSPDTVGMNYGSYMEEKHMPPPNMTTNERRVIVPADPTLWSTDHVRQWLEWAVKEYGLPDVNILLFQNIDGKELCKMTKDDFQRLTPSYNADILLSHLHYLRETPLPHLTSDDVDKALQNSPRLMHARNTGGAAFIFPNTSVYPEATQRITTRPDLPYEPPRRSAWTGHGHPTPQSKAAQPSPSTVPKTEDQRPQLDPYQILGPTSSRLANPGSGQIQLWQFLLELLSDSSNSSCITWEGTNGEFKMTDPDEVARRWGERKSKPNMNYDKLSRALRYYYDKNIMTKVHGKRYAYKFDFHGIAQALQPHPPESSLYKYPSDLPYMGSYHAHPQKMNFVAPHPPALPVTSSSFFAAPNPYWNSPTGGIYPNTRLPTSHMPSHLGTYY
# Method in brief: as §1
# ELF1 = ELF1 (Homo sapiens, UniProt P32519 1-619); details: protein: recombinant; tags: N-terminal GST; dsDNA, one strand shown
# Method in brief: as §1
# EHF = biological target: T5, EHF (Homo sapiens, UniProt Q9NZC4 1-300); details: protein: recombinant; tags: N-terminal GST; dsDNA, one strand shown
# T5 sequence: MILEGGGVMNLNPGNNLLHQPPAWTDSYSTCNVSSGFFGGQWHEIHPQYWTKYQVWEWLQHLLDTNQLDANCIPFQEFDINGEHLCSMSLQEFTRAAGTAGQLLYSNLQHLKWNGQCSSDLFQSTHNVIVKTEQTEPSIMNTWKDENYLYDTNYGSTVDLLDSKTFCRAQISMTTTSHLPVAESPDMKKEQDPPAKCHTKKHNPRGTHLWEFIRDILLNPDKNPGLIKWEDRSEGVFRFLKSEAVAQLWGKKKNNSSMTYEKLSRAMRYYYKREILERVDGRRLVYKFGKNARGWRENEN
# Method in brief: as §1
# SPI1 = SPI1 (Homo sapiens, UniProt P17947 1-270); details: protein: recombinant; tags: N-terminal GST; dsDNA, one strand shown
# Method in brief: as §1
# SPIB = SPIB (Homo sapiens, UniProt Q01892 1-262); details: protein: recombinant; tags: N-terminal GST; dsDNA, one strand shown
# Method in brief: as §1
# ELK3 = biological target: T6, ELK3 (Homo sapiens, UniProt P41970 1-407); details: protein: recombinant; tags: N-terminal GST; dsDNA, one strand shown
# T6 sequence: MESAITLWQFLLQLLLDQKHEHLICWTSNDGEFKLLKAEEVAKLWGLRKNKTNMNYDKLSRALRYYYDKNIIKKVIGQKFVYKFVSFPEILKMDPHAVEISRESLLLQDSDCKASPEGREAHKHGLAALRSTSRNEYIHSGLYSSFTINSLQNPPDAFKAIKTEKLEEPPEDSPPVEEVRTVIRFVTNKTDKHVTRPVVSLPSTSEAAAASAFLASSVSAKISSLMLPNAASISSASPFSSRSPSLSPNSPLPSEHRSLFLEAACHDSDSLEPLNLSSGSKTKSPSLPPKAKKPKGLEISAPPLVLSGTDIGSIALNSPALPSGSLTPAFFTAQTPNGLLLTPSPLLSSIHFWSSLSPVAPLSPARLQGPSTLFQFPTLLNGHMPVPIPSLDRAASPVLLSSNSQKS
# Method in brief: as §1
# ETV5 = ETV5 (Homo sapiens, UniProt P41161 1-510); details: protein: recombinant; tags: N-terminal GST; dsDNA, one strand shown
# Method in brief: as §1
# HSF1 = HSF1 (Homo sapiens, UniProt Q00613 1-529); details: protein: recombinant; tags: N-terminal GST; chain copies: 3; dsDNA, one strand shown
# Method in brief: as §1
# ELF4 = ELF4 (Homo sapiens, UniProt Q99607 1-663); details: protein: recombinant; tags: N-terminal GST; dsDNA, one strand shown
# Method in brief: as §1
# ELK4 = biological target: T7, ELK4 (Homo sapiens, UniProt P28324-2 1-405); details: protein: recombinant; tags: N-terminal GST; dsDNA, one strand shown
# T7 sequence: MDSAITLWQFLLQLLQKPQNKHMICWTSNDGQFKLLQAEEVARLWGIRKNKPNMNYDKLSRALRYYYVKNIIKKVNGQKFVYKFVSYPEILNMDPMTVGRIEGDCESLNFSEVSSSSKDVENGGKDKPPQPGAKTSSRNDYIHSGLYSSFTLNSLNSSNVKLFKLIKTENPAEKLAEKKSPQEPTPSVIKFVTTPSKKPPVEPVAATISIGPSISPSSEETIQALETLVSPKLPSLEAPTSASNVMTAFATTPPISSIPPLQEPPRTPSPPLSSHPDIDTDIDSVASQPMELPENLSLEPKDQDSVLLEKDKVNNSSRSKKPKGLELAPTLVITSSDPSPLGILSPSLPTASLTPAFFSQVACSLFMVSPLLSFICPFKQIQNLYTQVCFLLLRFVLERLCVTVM
# Method in brief: as §1
# ETV2 = biological target: T8, ETV2 (Homo sapiens, UniProt O00321 1-342); details: protein: recombinant; tags: N-terminal GST; dsDNA, one strand shown
# T8 sequence: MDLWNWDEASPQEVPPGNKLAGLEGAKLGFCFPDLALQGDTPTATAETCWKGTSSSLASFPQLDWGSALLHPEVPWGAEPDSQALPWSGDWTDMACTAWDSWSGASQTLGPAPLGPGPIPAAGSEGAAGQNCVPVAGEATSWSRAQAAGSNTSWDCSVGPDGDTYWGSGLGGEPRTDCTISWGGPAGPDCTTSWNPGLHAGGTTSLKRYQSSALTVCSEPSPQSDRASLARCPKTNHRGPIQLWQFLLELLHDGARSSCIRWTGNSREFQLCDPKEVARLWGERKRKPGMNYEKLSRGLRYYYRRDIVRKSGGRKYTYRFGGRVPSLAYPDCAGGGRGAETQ
# Method in brief: as §1
# ELF3 = biological target: T9, ELF3 (Homo sapiens, UniProt P78545 1-371); details: protein: recombinant; tags: N-terminal GST; dsDNA, one strand shown
# T9 sequence: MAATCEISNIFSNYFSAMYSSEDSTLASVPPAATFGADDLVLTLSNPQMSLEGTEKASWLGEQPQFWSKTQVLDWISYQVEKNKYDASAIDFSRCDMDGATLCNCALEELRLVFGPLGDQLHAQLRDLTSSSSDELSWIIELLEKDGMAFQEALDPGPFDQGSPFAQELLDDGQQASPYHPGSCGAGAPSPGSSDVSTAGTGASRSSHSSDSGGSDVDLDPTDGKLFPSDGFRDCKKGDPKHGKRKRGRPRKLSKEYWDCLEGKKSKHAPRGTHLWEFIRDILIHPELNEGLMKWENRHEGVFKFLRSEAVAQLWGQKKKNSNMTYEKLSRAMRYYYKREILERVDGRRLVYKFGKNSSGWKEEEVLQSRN
# Method in brief: as §1
# CRX = CRX (Homo sapiens, UniProt O43186 1-299); details: protein: recombinant; tags: N-terminal GST; dsDNA, one strand shown
# Method in brief: as §1
# ETV1 = ETV1 (Homo sapiens, UniProt P50549 1-477); details: protein: recombinant; tags: N-terminal GST; dsDNA, one strand shown
# Method in brief: as §1
# ELF4, sequence (Q99607 whole entry): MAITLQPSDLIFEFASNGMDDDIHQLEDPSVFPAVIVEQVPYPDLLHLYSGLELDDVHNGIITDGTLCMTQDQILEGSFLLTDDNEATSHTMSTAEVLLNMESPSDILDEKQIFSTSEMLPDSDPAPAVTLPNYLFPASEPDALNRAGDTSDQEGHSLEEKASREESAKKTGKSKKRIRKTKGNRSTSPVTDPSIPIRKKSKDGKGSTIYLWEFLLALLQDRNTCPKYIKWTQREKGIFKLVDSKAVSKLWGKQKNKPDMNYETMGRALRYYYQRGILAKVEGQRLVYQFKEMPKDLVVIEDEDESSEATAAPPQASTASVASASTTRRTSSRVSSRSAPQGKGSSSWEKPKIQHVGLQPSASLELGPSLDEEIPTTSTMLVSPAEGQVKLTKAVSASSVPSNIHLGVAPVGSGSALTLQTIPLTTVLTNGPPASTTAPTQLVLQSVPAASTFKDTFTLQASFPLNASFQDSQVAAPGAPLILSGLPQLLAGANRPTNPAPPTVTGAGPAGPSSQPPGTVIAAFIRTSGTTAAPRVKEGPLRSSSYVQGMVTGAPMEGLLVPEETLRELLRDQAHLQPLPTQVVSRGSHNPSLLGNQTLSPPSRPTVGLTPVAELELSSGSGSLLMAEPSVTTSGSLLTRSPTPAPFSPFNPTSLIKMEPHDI
# ETV5, sequence (P41161 whole entry): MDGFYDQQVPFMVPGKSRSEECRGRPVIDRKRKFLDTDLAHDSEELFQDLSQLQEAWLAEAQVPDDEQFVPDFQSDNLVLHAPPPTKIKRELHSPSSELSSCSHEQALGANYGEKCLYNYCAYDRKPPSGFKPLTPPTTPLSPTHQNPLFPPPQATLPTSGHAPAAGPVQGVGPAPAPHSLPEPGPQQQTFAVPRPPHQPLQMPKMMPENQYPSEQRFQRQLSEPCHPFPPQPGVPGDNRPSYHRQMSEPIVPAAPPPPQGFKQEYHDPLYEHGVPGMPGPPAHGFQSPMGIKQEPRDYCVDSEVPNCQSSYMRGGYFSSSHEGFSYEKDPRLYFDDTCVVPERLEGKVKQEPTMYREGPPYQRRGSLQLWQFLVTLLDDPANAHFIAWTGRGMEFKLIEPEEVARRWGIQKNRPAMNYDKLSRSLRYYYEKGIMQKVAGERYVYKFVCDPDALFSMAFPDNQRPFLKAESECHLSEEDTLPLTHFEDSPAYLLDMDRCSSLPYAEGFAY
# ELF1, sequence (P32519 whole entry): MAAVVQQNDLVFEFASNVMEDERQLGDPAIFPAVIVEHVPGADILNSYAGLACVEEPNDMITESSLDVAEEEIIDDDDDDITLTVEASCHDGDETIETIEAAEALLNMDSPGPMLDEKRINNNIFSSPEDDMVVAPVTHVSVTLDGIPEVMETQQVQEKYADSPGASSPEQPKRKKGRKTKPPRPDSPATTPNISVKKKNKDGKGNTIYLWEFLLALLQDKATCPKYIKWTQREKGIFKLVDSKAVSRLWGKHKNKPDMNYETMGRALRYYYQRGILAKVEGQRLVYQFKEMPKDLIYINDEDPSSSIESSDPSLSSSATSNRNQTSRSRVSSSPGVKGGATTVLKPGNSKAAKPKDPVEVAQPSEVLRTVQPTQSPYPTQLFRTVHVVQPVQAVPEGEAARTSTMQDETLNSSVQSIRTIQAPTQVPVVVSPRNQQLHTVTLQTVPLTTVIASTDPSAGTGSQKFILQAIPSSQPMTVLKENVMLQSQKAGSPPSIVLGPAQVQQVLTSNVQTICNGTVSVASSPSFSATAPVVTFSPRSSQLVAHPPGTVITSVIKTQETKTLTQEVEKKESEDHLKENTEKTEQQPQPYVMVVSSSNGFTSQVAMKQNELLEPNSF
# ETV1, sequence (P50549 whole entry): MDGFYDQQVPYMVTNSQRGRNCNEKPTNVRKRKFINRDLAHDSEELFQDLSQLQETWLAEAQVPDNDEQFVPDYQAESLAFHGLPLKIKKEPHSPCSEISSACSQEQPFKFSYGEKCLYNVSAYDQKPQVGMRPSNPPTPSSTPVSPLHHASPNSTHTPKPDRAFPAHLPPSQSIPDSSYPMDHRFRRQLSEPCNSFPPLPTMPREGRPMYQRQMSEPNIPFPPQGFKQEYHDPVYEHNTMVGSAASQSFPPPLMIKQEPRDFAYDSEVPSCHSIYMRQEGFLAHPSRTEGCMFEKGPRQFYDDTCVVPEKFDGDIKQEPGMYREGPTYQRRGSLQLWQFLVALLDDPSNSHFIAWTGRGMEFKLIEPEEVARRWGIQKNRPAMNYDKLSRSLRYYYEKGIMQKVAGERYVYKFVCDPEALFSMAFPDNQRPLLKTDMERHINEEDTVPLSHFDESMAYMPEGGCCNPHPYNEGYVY
# CRX, sequence (O43186 whole entry): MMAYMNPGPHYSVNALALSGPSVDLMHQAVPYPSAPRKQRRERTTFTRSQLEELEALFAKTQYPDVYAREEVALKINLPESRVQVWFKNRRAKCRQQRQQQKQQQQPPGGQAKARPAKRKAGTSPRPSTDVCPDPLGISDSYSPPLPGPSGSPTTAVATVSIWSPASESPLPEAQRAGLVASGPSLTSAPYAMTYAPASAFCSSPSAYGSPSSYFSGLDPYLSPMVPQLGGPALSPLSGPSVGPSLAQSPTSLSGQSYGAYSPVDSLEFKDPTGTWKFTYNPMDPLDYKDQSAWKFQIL
# SPIB, sequence (Q01892 whole entry): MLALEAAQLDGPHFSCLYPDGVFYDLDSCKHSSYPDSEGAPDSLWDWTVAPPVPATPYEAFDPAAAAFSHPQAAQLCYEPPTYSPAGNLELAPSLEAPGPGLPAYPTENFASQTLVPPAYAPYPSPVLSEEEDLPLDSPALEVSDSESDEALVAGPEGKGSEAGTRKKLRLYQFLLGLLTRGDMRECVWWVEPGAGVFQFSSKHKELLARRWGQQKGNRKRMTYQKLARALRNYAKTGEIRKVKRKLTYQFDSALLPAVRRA
# HSF1, sequence (Q00613 whole entry): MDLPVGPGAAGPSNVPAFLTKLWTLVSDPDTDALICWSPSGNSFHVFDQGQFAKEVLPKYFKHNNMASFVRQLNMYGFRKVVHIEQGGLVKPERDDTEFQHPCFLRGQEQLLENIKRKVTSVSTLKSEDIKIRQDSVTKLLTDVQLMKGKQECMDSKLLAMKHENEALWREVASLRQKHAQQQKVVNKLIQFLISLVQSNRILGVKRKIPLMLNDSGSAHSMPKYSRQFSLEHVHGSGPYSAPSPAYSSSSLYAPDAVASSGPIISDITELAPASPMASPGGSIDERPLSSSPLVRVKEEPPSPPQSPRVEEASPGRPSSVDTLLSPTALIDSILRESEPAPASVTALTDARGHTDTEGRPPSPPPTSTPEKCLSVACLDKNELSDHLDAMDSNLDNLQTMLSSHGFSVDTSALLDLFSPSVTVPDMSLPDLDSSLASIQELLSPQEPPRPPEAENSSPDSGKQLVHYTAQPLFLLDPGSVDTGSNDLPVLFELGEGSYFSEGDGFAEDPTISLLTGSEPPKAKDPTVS
sequence,measurement,setting,value
TTAGGT,binding signal,FLI1,"1.11 fold enrichment (6-mer frequency, TF over GST control)"
same,binding signal,ELK1,"1.12 fold enrichment (6-mer frequency, TF over GST control)"
same,binding signal,GABPA,"1.2 fold enrichment (6-mer frequency, TF over GST control)"
same,binding signal,ERG,"1.08 fold enrichment (6-mer frequency, TF over GST control)"
same,binding signal,ELF1,"1.03 fold enrichment (6-mer frequency, TF over GST control)"
same,binding signal,EHF,"1.1 fold enrichment (6-mer frequency, TF over GST control)"
same,binding signal,SPI1,"1.02 fold enrichment (6-mer frequency, TF over GST control)"
same,binding signal,SPIB,"1.12 fold enrichment (6-mer frequency, TF over GST control)"
same,binding signal,ELK3,"1.17 fold enrichment (6-mer frequency, TF over GST control)"
same,binding signal,ETV5,"1.12 fold enrichment (6-mer frequency, TF over GST control)"
same,binding signal,HSF1,"1.28 fold enrichment (6-mer frequency, TF over GST control)"
same,binding signal,ELF4,"1.08 fold enrichment (6-mer frequency, TF over GST control)"
same,binding signal,ELK4,"1.26 fold enrichment (6-mer frequency, TF over GST control)"
same,binding signal,ETV2,"1 fold enrichment (6-mer frequency, TF over GST control)"
same,binding signal,ELF3,"1.15 fold enrichment (6-mer frequency, TF over GST control)"
same,binding signal,CRX,"1.82 fold enrichment (6-mer frequency, TF over GST control)"
same,binding signal,ETV1,"1.04 fold enrichment (6-mer frequency, TF over GST control)"
